Screening results from PubChem.
Only some compounds are listed: those with a hit (about 3.8% of all), similar ones and a draw of the others.
CR mimetic SO: reduction of superoxide in aged yeast, primary screen, HTS; 0.18% of 330,000 active; S. cerevisiae aged cells, superoxide DHE fluorescence; stronger effect = lower value; superoxide response (% of plate mean), % at 10 µM;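 active = superoxide response under a set limit, about three screen SD below normal, cut at about 65% in these data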;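 also: yeast aged for seven days with compound at 30 °C before DHE staining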
tim23-1 inh: growth inhibitors of tim23-1 mutant yeast, primary screen, luminescence, uHTS | S. cerevisiae tim23-1 growth, BacTiter-Glo luminescence, 24 h | inhibition, % at 20 µM | 1.3% of 330,000 active;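 active = growth inhibition of the mutant yeast at or above 50%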;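 also: temperature-sensitive mutant grown at 25 °C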
TIM10 inh: growth inhibitors of isogenic TIM10 control yeast, primary screen, counter-screen for tim10-1 yeast inhibitor project, luminescence, uHTS | S. cerevisiae TIM10 strain growth, BacTiter-Glo luminescence, 24 h | AID 463195, 2010 | 1.4% of 330,000 active | inhibition, % at 10 µM;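 active = inhibition of 40% or more at the single tested concentration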;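 also: wild-type TIM10 isogenic control strain grown at permissive 25 °C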
NLRP3 yeast inh: NALP3 inflammasome inhibitors in reconstituted yeast, primary screen, luminescence, uHTS | 0.39% of 330,000 active | inhibition, % at 10 µM | Yeast reconstituted NLRP3/ASC/caspase-1, beta-gal luminescence, 24 h | AID 2825, 2010;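 active = inhibition of 50% or more; inactive = inhibition below 50%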
tim10-1 inh: growth inhibitors of tim10-1 mutant yeast, primary screen, luminescence, uHTS; S. cerevisiae tim10-1 ts strain growth, BacTiter-Glo, 24 h; inhibition, % at 20 µM; 2.2% of 330,000 active; AID 463190, 2010;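 active = inhibition of at least 40%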;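 also: mutant grown at 25 °C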
tim10-1 confirm: growth inhibitors of tim10-1 mutant yeast, confirmation, single concentration, luminescence, S. cerevisiae. shares compounds with tim10-1 inh. S. cerevisiae tim10-1 ts strain growth, BacTiter-Glo, 24 h. inhibition, % at 20 µM. 56% of 7,400 active. AID 463213, 2010;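 active = inhibition of yeast growth at or above a set limit in either of two repeat tests at 20 µM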;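 also: tim10-1 mutant grown at permissive 25 °C to find synthetic lethal compounds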
Numbers stand for hits; n = inactive; x = no result shown.

SMILES	CR mimetic SO	tim23-1 inh	TIM10 inh	NLRP3 yeast inh	tim10-1 inh	tim10-1 confirm
COc1ccccc1C(=O)OCC(=O)NC1CCCC1	n	n	n	n	n	x
Cc1c(Cc2ccccc2)sc(/N=C/c2ccc3ccccc3c2)c1C(N)=O	n	x	x	x	x	x
Cc1ccc(NC(=S)NNC(=O)CSc2nc3ccccc3c(=O)n2-c2ccc(C)cc2)cc1	n	n	n	n	57	34
CCOC(=O)N1CCC(=NNC(=O)COc2cccc(C)c2)CC1	n	n	n	n	n	x
CCCCCCCCCCOC(=O)Cn1c(COc2ccccc2C)[n+](C)c2ccccc21	n	n	n	n	70	n
Cc1cc(=O)[nH]c(N=N/C(=N/Nc2ccc(O)cc2)c2ccccc2)n1	n	n	n	n	50	38
CN(C(=O)COC(=O)c1cccc(F)c1)c1ccccc1	n	n	n	n	n	x
Cc1c(NC(=O)/C(C#N)=C/c2ccc(-c3ccc(Cl)c(Cl)c3)o2)c(=O)n(-c2ccccc2)n1C	n	n	n	n	43	28
COC(=O)C1(Cc2cc(-c3cccc(Br)c3)no2)CCN(C(=O)OC(C)(C)C)CC1	n	n	n	n	41	n
COc1cc(/C=N/N=C2/C(=O)Nc3ccccc32)cc(OC)c1O	n	n	n	n	44	52
N/C(=N\OC(=O)c1cccc(Cl)c1)c1ccncc1	n	n	n	n	42	30
CCC(CNC(=O)c1c(C)nn(-c2ccccc2)c1Cl)c1ccccc1 (stereo unspecified)	n	n	n	n	n	x
CCN(CC)CCN(C(=O)c1cc2ccccc2cc1OC)c1nc2ccc(OC)cc2s1	n	n	n	n	56	n
Cc1nn(Cc2c(F)c(F)c(F)c(F)c2F)c(C)c1NC(=O)c1ccc(COc2ccc(Cl)cc2Cl)o1	n	n	n	n	48.9	40.9
COCCCn1cnnc1SCc1nc2sc(C(C)=O)c(C)c2c(=O)[nH]1	n	n	n	n	n	x
Cc1ccc(C(C)C)c(OCC(=O)Nn2c(=O)[nH]c3ccccc3c2=O)c1	n	n	n	n	n	x
COc1ccccc1C(=O)Nc1cc(Cl)ccc1O	n	n	n	n	n	x
CC1=C(C(=O)NC2CC(C)(C)Cc3c2cnn3-c2cccc(F)c2)OCCO1 (stereo unspecified)	n	n	n	n	n	x
CN1C(=O)/C(=C/C=C2\SCCN2C)N(C)C1=S	x	n	n	n	n	x
O=C(NCCC1=CCCCC1)c1cnsn1	n	n	n	n	n	x
COc1ccc(N2CCN(c3oc(Cc4ccccc4)nc3C#N)CC2)cc1	n	n	n	n	40.3	n
Cc1cc(N2CCN(C(=O)c3ccco3)CC2)c2ccccc2n1	n	n	n	n	n	x
CC(C)(C)c1ccc(/C=C/C(=O)N2CCN(c3ncccn3)CC2)cc1	n	n	n	n	42.6	35.0
O=C(CN1c2ccccc2S(=O)(=O)c2ccccc21)Nc1ccccc1F	n	n	n	n	n	x
Cc1cc(-c2ccc(C)c(S(=O)(=O)NCC3CCN(Cc4ccc(F)cc4)CC3)c2)on1	n	n	n	n	42	n
SMILES	CR mimetic SO	tim23-1 inh	TIM10 inh	NLRP3 yeast inh	tim10-1 inh	tim10-1 confirm
Nc1ncc(Br)cc1S(=O)(=O)NC1CCCCC1	n	n	n	n	n	x
CCCC(=O)Nn1cnc2c(c1=O)C1(CCCC1)Cc1ccccc1-2	n	n	n	n	45	36
O=C(CC1C(=O)NCCN1Cc1cccc(Oc2ccccc2)c1)NCCc1cscn1 (stereo unspecified)	n	n	n	n	42	n
COc1ccccc1N1CCN(C(=O)c2oc3ccc(F)cc3c2C)CC1	n	n	n	n	42.0	n
COc1cc(C)ccc1OCCCOc1ccccc1Cl	n	n	n	n	n	x
CCCn1cc(SCC(=O)Nc2ccc3c(c2)OCO3)c2ccccc21	n	n	n	n	43	n
NC(=O)COc1ccc(C(=O)/C=C2/C(=O)Nc3ccccc32)cc1	n	n	n	n	n	x
COc1ccc(N2C(=NC(=O)C3CCCO3)SC3CS(=O)(=O)CC32)cc1 (stereo unspecified)	n	n	n	n	n	x
Cc1cc(C(=O)CSc2nnc(-c3cccs3)o2)c(C)n1-c1ccccc1	n	n	n	n	48	34
COc1cccc(N2[C@@H](CC(C)=O)c3ccc(/C=C/C(C)=O)cc3S2(=O)=O)c1	n	n	n	n	44	34
Cc1ccc(OCCOc2cccc(Br)c2)c([N+](=O)[O-])n1	n	n	n	n	54	40
Cc1nn(CC(=O)NCCN2CCOCC2)c(=O)c2cc3sccc3n12	n	n	n	n	n	x
CCOC(=O)c1ccc(NC(=O)CC2OCCN(CC)C2=O)cc1 (stereo unspecified)	n	n	n	n	50	62
CCCCn1c(N)c(N(CCOC)C(=O)C2CC(=O)N(c3ccc(CC)cc3)C2)c(=O)[nH]c1=O (stereo unspecified)	n	n	n	n	n	x
CCCc1cc(C(=O)NNC(=S)Nc2cccc(C)c2)cs1	n	n	n	n	46.7	n
O=[N+]([O-])c1cccc(/C=C/c2ccncc2)c1	n	n	n	n	n	x
CCOC(=O)c1c(-c2ccc(C)o2)csc1NC(=O)CN1CCOCC1	n	n	n	n	n	x
COc1cccc(CN(C)C(=O)CSCC(=O)Nc2cccc(C)c2)c1OC	n	n	n	n	n	x
CCOc1cc(C2C(C#N)=C(N)OC(C)=C2C(C)=O)c(Br)c(Br)c1OC(C)C (stereo unspecified)	n	n	n	n	46	n
O=C(NCc1ccccn1)C1(C(F)(F)F)C/C(=C\CCO)CCCO1 (stereo unspecified)	n	n	n	n	n	x
CC(C)c1ccc(OCC(=O)NC2CC(C)(C)NC(C)(C)C2)c(Br)c1	n	n	n	n	n	x
CCCCc1ccc(NC(=S)NCC2CCCO2)cc1 (stereo unspecified)	n	n	n	n	45	34
Cc1c(O)nc(SCC(=O)Nc2nccs2)n(-c2ccccc2F)c1=O	n	n	n	n	n	x
O=C(CS(=O)(=O)c1ccccc1)Nc1nc(-c2ccccc2)cs1	n	n	n	n	47	40
Cc1ccc(CC(=O)Nc2nc3ccccc3s2)cc1	n	n	n	n	44	n
O=[N+]([O-])c1ccc(Nc2ccc(Cl)cc2)nc1	n	n	n	n	59	42
CCOc1ccc(NC(=O)C(C)NC(=O)c2ccccc2Cl)cc1S(=O)(=O)N1CCCC1 (stereo unspecified)	n	n	n	n	n	x
